Experimental data: the supplement of paper PMC6897291
Counter-ions that a name gives are not always drawn.

Assays:
RIVA [1] = assay: growth inhibition by drug plus 177Lu-lilotomab satetraxetan (1 - RLU/untreated control) (fraction); higher = stronger inhibition; conditions: 177Lu-lilotomab satetraxetan 0.5 ug/ml
In short: (§1)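 RIVA or U-2932 cells were left untreated or pretreated for 18 h with a radiolabelled anti-CD37 antibody conjugate (~600 MBq/mg) at 0.5 µg/ml for RIVA or 1 µg/ml for U-2932. The cells were then washed and seeded at 3,000 cells/well on plates pre-printed with the Selleck Cambridge Cancer Compound library, dosed at 10/100 nM for RIVA and 10/1,000 nM for U-2932. From day 3, RealTime-Glo luminescence was read daily after 1 h at 37°C. Growth inhibition was taken as one minus RLU over the mean of the untreated no-drug wells, of which there were 48 per plate.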

U-2932 [2] = assay: growth inhibition by drug alone (1 - RLU/untreated control) (fraction); higher = stronger inhibition; conditions: 177Lu-lilotomab satetraxetan 0 ug/ml
In short: as §1

RIVA [3] = assay: as above; conditions: 177Lu-lilotomab satetraxetan 0 ug/ml
In short: as §1

U-2932 [4] = assay: growth inhibition by drug plus 177Lu-lilotomab satetraxetan (1 - RLU/untreated control) (fraction); higher = stronger inhibition; conditions: 177Lu-lilotomab satetraxetan 1 ug/ml
In short: as §1

SMILES	growth inhibition by drug plus 177Lu-lilotomab satetraxetan (RIVA [1]; 100 nM, time (day): 5)	growth inhibition by drug plus 177Lu-lilotomab satetraxetan (RIVA [1]; 100 nM, time (day): 6)	growth inhibition by drug alone (U-2932 [2]; 10 nM, time (day): 3)	growth inhibition by drug alone (U-2932 [2]; 10 nM, time (day): 4)	growth inhibition by drug alone (U-2932 [2]; 10 nM, time (day): 5)	growth inhibition by drug alone (U-2932 [2]; 10 nM, time (day): 6)	growth inhibition by drug alone (U-2932 [2]; 1000 nM, time (day): 3)	growth inhibition by drug alone (U-2932 [2]; 1000 nM, time (day): 4)	growth inhibition by drug alone (U-2932 [2]; 1000 nM, time (day): 5)	growth inhibition by drug alone (U-2932 [2]; 1000 nM, time (day): 6)	growth inhibition by drug alone (RIVA [3]; 10 nM, time (day): 3)	growth inhibition by drug alone (RIVA [3]; 10 nM, time (day): 4)	growth inhibition by drug alone (RIVA [3]; 10 nM, time (day): 5)	growth inhibition by drug alone (RIVA [3]; 10 nM, time (day): 6)	growth inhibition by drug alone (RIVA [3]; 100 nM, time (day): 3)	growth inhibition by drug alone (RIVA [3]; 100 nM, time (day): 4)	growth inhibition by drug alone (RIVA [3]; 100 nM, time (day): 5)	growth inhibition by drug alone (RIVA [3]; 100 nM, time (day): 6)	growth inhibition by drug plus 177Lu-lilotomab satetraxetan (U-2932 [4]; 10 nM, time (day): 3)	growth inhibition by drug plus 177Lu-lilotomab satetraxetan (U-2932 [4]; 10 nM, time (day): 4)	growth inhibition by drug plus 177Lu-lilotomab satetraxetan (U-2932 [4]; 10 nM, time (day): 5)	growth inhibition by drug plus 177Lu-lilotomab satetraxetan (U-2932 [4]; 10 nM, time (day): 6)	growth inhibition by drug plus 177Lu-lilotomab satetraxetan (U-2932 [4]; 1000 nM, time (day): 3)	growth inhibition by drug plus 177Lu-lilotomab satetraxetan (U-2932 [4]; 1000 nM, time (day): 4)	growth inhibition by drug plus 177Lu-lilotomab satetraxetan (U-2932 [4]; 1000 nM, time (day): 5)	growth inhibition by drug plus 177Lu-lilotomab satetraxetan (U-2932 [4]; 1000 nM, time (day): 6)	growth inhibition by drug plus 177Lu-lilotomab satetraxetan (RIVA [1]; 10 nM, time (day): 3)	growth inhibition by drug plus 177Lu-lilotomab satetraxetan (RIVA [1]; 10 nM, time (day): 4)	growth inhibition by drug plus 177Lu-lilotomab satetraxetan (RIVA [1]; 10 nM, time (day): 5)	growth inhibition by drug plus 177Lu-lilotomab satetraxetan (RIVA [1]; 10 nM, time (day): 6)	growth inhibition by drug plus 177Lu-lilotomab satetraxetan (RIVA [1]; 100 nM, time (day): 3)	growth inhibition by drug plus 177Lu-lilotomab satetraxetan (RIVA [1]; 100 nM, time (day): 4)
O=C(c1cc(Cc2n[nH]c(=O)c3ccccc23)ccc1F)N1CCN(C(=O)C2CC2)CC1 [Olaparib (AZD2281)]	0.505	0.533																														
C[C@@H]1CN(CC(=O)Nc2ccc3c(c2)Cc2cccc(-c4cc(=O)cc(N5CCOCC5)o4)c2S3)C[C@H](C)O1	0.37	0.373	0.00343	-0.0228	-0.128	-0.257	-0.073	-0.0366	-0.0776	-0.17	-0.0136	-0.0829	-0.153	-0.417	-0.282	-0.285	-0.284	-0.465	-0.0592	-0.0257	-0.0361	-0.0183	-0.0688	0.0229	0.0334	0.0421	0.275	0.441	0.452	0.479	0.232	0.357
CC[C@@]1(O)C(=O)OCc2c1cc1n(c2=O)Cc2cc3c(CN(C)C)c(O)ccc3nc2-1 [Topotecan HCl]	0.91	0.931	0.427	0.494	0.544	0.586	0.952	0.969	0.977	0.981	0.45	0.629	0.715	0.801	0.689	0.808	0.85	0.882	0.403	0.516	0.604	0.67	0.97	0.978	0.983	0.985	0.802	0.878	0.913	0.944	0.814	0.883
O=C(Cc1ccc(-c2ccc(OCCN3CCOCC3)cc2)cn1)NCc1ccccc1	0.863	0.881	0.144	0.134	0.0891	0.0449	0.964	0.971	0.975	0.978	0.0653	0.0193	-0.0159	-0.201	0.766	0.708	0.676	0.605	0.0847	0.112	0.111	0.18	0.968	0.977	0.981	0.983	0.466	0.544	0.565	0.575	0.833	0.839
O=c1cc(-c2cccc3c2Sc2ccccc2S3)oc(N2CCOCC2)c1	0.405	0.382	-0.0795	-0.0657	-0.0216	0.0484	-0.0815	-0.0342	-0.0721	-0.125	-0.212	-0.223	-0.243	-0.318	-0.0838	-0.0652	-0.119	-0.19	-0.0246	-0.00365	0.0233	0.166	-0.108	-0.0389	-0.0219	0.0537	0.36	0.504	0.522	0.526	0.335	0.399
O=C(CCc1ccc(O)cc1)c1c(O)cc(O)cc1O [Phloretin (Dihydronaringenin)]	0.532	0.521	0.0643	0.0536	-0.0351	-0.0447	-0.0185	0.0218	-0.0851	-0.198	-0.0549	-0.06	-0.168	-0.56	-0.0989	-0.0769	-0.0878	-0.189	0.0204	0.0299	0.064	0.0928	-0.0932	0.0213	-0.0168	0.0656	0.412	0.555	0.573	0.596	0.427	0.522
Nc1nccc(Oc2ccc(NC(=O)c3c[nH]cc(-c4ccc(F)cc4)c3=O)cc2F)c1Cl	0.425	0.43	-0.0716	-0.0777	-0.0731	-0.06	-0.103	-0.0916	-0.0987	-0.109	-0.189	-0.254	-0.278	-0.424	-0.523	-0.459	-0.483	-0.598	-0.0906	-0.0231	0.0271	0.0973	-0.0589	0.0171	0.0665	0.209	0.468	0.516	0.536	0.547	0.364	0.43
CO[C@@H](C(=O)N1Cc2[nH]nc(NC(=O)c3ccc(N4CCN(C)CC4)cc3)c2C1)c1ccccc1	0.685	0.776	0.0385	-0.0423	-0.0829	-0.0542	0.206	0.258	0.259	0.368	-0.0286	-0.0311	-0.0917	-0.234	0.138	0.0638	0.148	0.29	0.00406	0.0748	0.116	0.142	0.398	0.469	0.53	0.634	0.555	0.594	0.603	0.604	0.514	0.615
COc1cc([C@@H]2c3cc4c(cc3[C@@H](O[C@@H]3O[C@@H]5CO[C@@H](C)O[C@H]5[C@H](O)[C@H]3O)[C@H]3COC(=O)[C@H]23)OCO4)cc(OC)c1O [Etoposide (VP-16)]	0.816	0.845	-0.0657	-0.0505	-0.0531	-0.0136	0.738	0.843	0.913	0.949	-0.26	-0.276	-0.302	-0.423	-0.0322	0.0869	0.148	0.202	-0.108	-0.0574	-0.0473	0.0279	0.823	0.901	0.945	0.969	0.345	0.51	0.549	0.556	0.681	0.776
COC(=O)C1=C(C)NC(C)=C(C(=O)OCCCN2CCC(c3ccccc3)(c3ccccc3)CC2)[C@H]1c1cccc([N+](=O)[O-])c1 [S-(+)-Niguldipine hydrochloride]	0.566	0.562	0.0443	0.0164	-0.0556	-0.116	0.105	0.109	0.032	0.0169	0.00175	-0.0387	-0.0555	-0.128	-0.336	-0.283	-0.288	-0.329	-0.0121	0.0306	0.0867	0.111	0.113	0.151	0.317	0.268	0.569	0.592	0.608	0.623	0.527	0.552
O=C(NC1CCNCC1)c1n[nH]cc1NC(=O)c1c(Cl)cccc1Cl	0.566	0.533	0.0998	0.0607	0.0482	0.00372	0.953	0.964	0.972	0.975	0.0833	0.0499	0.00549	-0.171	-0.131	-0.1	-0.185	-0.425	0.0507	0.0657	0.0758	0.0972	0.947	0.964	0.971	0.977	0.495	0.577	0.593	0.579	0.503	0.57
Nc1nccc(-c2ccc3noc(-c4ccc(Cl)cc4)c3c2)n1 [PIM-1 Inhibitor 2]	0.524	0.507	0.154	0.0795	7.17e-05	-0.0865	0.121	0.133	0.0739	0.0111	0.115	0.126	0.0578	-0.0926	0.116	0.161	0.123	0.0468	0.0725	0.102	0.129	0.208	0.106	0.208	0.188	0.253	0.465	0.59	0.607	0.604	0.451	0.536
Cn1cnc(N)c2ncnc1-2 [3-Methyladenine]	0.57	0.56	0.0713	0.0365	0.0189	0.0577	0.00855	0.0177	-0.0282	-0.00202	0.018	-0.00798	-0.0197	-0.0603	-0.346	-0.249	-0.276	-0.338	0.0187	0.0789	0.12	0.165	-0.00331	0.0603	0.0974	0.207	0.557	0.602	0.615	0.612	0.517	0.565
O=C(O)c1ccc2cc(-c3ccc(O)c(C45CC6CC(CC(C6)C4)C5)c3)ccc2c1	0.518	0.526	0.159	0.0954	-0.0581	-0.0515	0.757	0.836	0.861	0.877	0.00625	0.0377	-0.0188	-0.334	-0.285	-0.127	-0.181	-0.353	0.108	0.127	0.182	0.221	0.737	0.802	0.838	0.847	0.642	0.675	0.699	0.702	0.404	0.512
COc1nc(-c2ccc3c(c2)OCO3)n(-c2ccc(NC(=O)CSc3ccccc3)cc2)n1 [SecinH3]	0.437	0.419	-0.0611	-0.0455	-0.0236	0.124	-0.143	-0.0966	-0.134	-0.195	-0.242	-0.224	-0.27	-0.428	-0.311	-0.358	-0.334	-0.394	-0.0793	-0.0496	-0.0101	0.122	-0.197	-0.087	-0.0724	-0.0297	0.275	0.448	0.482	0.494	0.323	0.424
